Data taken from the supplement of paper PMC10849652.
Of roughly 7,900 targets only a part is listed; those with a hit were picked by preference. About 0.6% of all pairs of compound and target were hits.

What was measured:
Test in all cases: log2 fold change, soluble protein after heating vs DMSO (PISA); higher = thermal stabilisation; K562 cells, 10 uM, 30 min; active = over 0.2 and 3.5 SD of the protein, either way, in both replicates (recomputed)
[1] = compound: NC(=O)Nc1cc(-c2cccc(F)c2)sc1C(=O)N[C@H]1CCCNC1
Summary of the method: (§1)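 K562 cells at 2×10^6 cells/mL were treated for 30 min with 10 μM compound, and aliquots were heated for 3 min over 48°C-58°C before pooling. Extraction used PBS with 0.5% NP-40 at 4°C, and soluble protein was the supernatant after 21,000xg for 90 min, measured by TMTpro 16plex LC-MS/MS with channel sums equalised. Thermal stability values, relative to control samples and from duplicates, are log2 fold changes.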

[2] = compound: NC(=O)c1cnc(N[C@@H]2CCCC[C@@H]2N)nc1Nc1cccc(-n2nccn2)c1
Summary of the method: as §1

[3] = compound: NC1(c2ccc(-c3nc4ccn5c(=O)[nH]nc5c4cc3-c3ccccc3)cc2)CCC1
Summary of the method: as §1

[4] = compound: NCC(=O)Nc1ccc(-n2nc(C(F)(F)F)cc2-c2ccc3c(ccc4ccccc43)c2)cc1
Summary of the method: as §1

entinostat = compound: Nc1ccccc1NC(=O)c1ccc(CNC(=O)OCc2cccnc2)cc1 [entinostat]
Summary of the method: as §1

vorinostat = compound: O=C(CCCCCCC(=O)Nc1ccccc1)NO [vorinostat]
Summary of the method: as §1

citarinostat = compound: O=C(CCCCCCNC(=O)c1cnc(N(c2ccccc2)c2ccccc2Cl)nc1)NO [citarinostat]
Summary of the method: as §1

silmitasertib = compound: O=C(O)c1ccc2c(c1)nc(Nc1cccc(Cl)c1)c1ccncc12 [silmitasertib]
Summary of the method: as §1

[5] = compound: O=C1NC(=O)C(c2cnc3ccccn23)=C1c1cn2c3c(cc(F)cc13)CN(C(=O)N1CCCCC1)CC2
Summary of the method: as §1

[6] = compound: c1cc(OCCN2CCCCC2)cc(-c2n[nH]c3ccc(-c4nnc[nH]4)cc23)c1
Summary of the method: as §1

Measured: log2 fold change

MIEN1 (UniProt Q9BRT3)
Sequence of UniProt Q9BRT3 (Q9BRT3 whole entry, looked up): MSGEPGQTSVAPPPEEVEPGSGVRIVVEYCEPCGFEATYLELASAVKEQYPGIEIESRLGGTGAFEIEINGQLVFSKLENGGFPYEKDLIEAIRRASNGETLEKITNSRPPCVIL
inactive: [1] 0.045 | [2] 0.003 | [3] -0.013 | [4] 0.001 | entinostat 0.016 | vorinostat -0.042 | citarinostat -0.007 | silmitasertib 0.004 | [5] -0.131 | [6] 0.057

MAST4 (UniProt O15021)
Sequence of UniProt O15021 (O15021 whole entry, looked up): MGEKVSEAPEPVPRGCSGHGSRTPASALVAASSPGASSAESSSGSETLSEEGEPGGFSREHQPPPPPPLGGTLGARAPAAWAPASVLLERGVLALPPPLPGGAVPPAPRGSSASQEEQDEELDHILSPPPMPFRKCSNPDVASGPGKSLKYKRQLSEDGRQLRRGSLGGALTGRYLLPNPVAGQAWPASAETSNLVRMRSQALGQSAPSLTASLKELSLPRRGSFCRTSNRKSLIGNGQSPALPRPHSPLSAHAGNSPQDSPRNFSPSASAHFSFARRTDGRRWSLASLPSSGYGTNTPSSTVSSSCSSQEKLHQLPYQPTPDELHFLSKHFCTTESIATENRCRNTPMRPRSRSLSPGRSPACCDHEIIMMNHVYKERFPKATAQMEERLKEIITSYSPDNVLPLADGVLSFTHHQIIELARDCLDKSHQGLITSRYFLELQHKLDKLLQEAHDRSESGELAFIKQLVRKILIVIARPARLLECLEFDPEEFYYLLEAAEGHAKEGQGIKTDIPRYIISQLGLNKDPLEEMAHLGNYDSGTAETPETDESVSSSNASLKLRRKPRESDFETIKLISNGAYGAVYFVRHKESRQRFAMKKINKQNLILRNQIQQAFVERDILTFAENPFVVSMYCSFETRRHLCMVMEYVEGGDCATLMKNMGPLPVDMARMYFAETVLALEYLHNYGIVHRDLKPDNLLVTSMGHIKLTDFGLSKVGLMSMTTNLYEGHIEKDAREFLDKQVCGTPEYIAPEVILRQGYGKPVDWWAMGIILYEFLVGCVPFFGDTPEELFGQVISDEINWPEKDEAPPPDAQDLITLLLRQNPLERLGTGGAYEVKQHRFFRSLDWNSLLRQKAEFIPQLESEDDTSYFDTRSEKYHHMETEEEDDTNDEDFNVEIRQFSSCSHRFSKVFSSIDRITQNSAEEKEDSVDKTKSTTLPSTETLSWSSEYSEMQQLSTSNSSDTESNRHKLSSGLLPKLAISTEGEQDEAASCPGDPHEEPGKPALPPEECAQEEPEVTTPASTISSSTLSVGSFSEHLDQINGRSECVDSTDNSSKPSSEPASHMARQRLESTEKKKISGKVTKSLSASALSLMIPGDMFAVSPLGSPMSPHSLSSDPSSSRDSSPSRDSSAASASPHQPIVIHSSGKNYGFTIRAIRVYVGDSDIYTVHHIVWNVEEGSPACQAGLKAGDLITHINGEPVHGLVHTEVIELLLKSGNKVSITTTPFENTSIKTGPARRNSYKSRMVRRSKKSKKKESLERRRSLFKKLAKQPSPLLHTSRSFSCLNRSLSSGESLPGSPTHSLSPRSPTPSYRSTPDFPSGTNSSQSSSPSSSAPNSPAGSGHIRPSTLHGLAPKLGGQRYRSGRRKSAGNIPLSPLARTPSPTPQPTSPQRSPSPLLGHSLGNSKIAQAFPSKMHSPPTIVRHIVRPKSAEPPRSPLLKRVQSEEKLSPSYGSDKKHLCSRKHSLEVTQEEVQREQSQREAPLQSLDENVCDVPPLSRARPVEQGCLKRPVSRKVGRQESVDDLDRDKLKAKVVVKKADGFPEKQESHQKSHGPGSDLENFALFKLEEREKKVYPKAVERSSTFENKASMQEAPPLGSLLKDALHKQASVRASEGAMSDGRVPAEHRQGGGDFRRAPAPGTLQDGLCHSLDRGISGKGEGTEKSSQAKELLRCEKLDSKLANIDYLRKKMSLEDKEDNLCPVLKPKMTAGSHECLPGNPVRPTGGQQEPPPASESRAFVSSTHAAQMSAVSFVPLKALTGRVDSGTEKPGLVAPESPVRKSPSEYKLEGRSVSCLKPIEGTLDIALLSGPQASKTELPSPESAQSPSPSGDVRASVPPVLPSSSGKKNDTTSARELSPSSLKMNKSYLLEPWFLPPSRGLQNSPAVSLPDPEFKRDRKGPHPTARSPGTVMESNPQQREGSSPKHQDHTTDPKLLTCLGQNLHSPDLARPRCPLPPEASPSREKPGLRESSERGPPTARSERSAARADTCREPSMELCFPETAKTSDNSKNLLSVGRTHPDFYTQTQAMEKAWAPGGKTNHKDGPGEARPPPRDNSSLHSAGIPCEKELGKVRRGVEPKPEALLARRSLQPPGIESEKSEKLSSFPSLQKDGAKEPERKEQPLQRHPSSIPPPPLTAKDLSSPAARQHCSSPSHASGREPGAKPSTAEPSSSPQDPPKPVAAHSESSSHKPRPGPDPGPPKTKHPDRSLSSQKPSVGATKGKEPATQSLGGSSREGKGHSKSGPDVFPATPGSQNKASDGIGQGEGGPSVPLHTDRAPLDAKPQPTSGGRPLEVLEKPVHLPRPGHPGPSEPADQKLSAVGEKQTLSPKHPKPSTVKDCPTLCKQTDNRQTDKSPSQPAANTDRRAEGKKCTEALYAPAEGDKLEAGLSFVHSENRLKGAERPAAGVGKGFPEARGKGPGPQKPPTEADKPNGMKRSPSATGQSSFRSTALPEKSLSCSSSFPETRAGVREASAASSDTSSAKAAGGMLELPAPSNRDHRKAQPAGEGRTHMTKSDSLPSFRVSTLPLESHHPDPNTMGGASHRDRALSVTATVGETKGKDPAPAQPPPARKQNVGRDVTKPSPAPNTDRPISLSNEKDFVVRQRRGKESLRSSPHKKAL
inactive: [1] -0.217 | [2] -0.038 | [3] -0.298 | [4] -0.115 | entinostat 0.085 | vorinostat 0.045 | citarinostat 0.135 | silmitasertib -0.053 | [5] 0.051 | [6] -0.151

LRBA, A0A494BZW2
inactive: [1] 0.036 | [2] -0.031 | [3] -0.114 | entinostat 0.232 | vorinostat -0.032 | citarinostat 0.03 | silmitasertib 0.011 | [5] 0.063 | [6] 0.028

MAPKAPK2 (UniProt P49137)
Sequence of UniProt P49137 (P49137 whole entry, looked up): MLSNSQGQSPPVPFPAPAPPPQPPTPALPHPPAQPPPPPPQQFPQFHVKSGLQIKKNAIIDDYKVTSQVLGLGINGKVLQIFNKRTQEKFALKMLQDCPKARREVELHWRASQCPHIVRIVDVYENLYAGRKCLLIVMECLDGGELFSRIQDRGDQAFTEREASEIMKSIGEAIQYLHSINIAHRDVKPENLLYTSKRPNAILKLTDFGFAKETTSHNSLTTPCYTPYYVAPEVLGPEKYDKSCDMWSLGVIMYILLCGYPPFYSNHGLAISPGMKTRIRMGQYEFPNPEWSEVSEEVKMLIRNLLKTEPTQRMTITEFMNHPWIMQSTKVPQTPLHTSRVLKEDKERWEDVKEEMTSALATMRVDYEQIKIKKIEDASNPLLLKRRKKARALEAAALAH
inactive: [1] 0.12 | [2] 0.035 | [3] -0.14 | [4] 0.034 | entinostat 0.018 | vorinostat 0.04 | citarinostat 0.058 | silmitasertib 0.06 | [5] -0.128 | [6] -0.006

MAPK14 isoform 2 (UniProt Q16539)
Sequence of UniProt Q16539 (Q16539 whole entry, looked up): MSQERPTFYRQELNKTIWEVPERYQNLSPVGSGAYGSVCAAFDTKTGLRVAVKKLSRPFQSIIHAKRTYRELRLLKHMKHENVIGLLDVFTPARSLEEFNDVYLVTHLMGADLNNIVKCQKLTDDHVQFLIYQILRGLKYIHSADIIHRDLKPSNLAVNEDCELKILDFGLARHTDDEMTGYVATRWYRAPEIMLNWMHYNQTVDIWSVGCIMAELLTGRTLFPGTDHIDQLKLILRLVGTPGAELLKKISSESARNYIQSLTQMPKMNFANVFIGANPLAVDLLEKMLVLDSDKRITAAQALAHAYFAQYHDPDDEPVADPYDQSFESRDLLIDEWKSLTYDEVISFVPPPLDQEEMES
inactive: [1] -0.052 | [2] 0.028 | [3] -0.192 | [4] -0.168 | entinostat 0.016 | vorinostat -0.055 | citarinostat 0.085 | silmitasertib 0.477 | [5] -0.004 | [6] 0.024

MARK2 (UniProt E9PC69)
inactive: [1] -0.513 | [2] -0.401 | [4] -0.213 | entinostat 0.101 | citarinostat 0.024 | [5] 0.082 | [6] -0.28

MED7 (UniProt O43513)
Sequence of UniProt O43513 (O43513 whole entry, looked up): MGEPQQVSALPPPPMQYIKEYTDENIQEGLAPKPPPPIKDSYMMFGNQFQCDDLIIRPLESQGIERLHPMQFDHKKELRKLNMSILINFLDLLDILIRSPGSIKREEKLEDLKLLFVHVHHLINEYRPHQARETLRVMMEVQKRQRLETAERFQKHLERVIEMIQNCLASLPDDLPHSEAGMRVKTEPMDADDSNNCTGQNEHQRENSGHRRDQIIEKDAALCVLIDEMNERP
inactive: [1] 0.034 | [2] 0.122 | [4] -0.041 | entinostat -0.16 | [5] -0.085
